Test results published in PubChem BioAssay.
Calls of active or inactive are those of the source. Unless noted, how the calls were made is not given here.

How the values were obtained:
[1] = tested on: Wnt5a (protein binding on small-molecule microarray); test: small molecules binding Wnt5a protein – biophysical, small-molecule microarray, 635/667 nm fluorescence, primary screen (AID 1142); settings: 635 nm fluorescence, higher = more signal;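 further: fluorescence read at 667 nm with signal to noise per printed feature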
[2] = ATP-based viability of Huh7 replicon cells – cell-based, CellTiter-Glo luminescence, basal, 48 h, cytotoxicity control for HCV replication inhibitor project, primary screen (AID 1143); settings: higher = more signal, called active from +8 up or from −8 down;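 further: Huh7 hepatoma cells carrying a hepatitis C replication reporter with no stimulus; test concentration not given here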
[3] = Pseudomonas biofilm growth suppression – PAO1 strain, BacTiter-Glo luminescence, LB-PBS, primary screen (AID 1144); settings: P. aeruginosa PAO1 biofilm, 12 h, higher = more signal
[4] = basal CRE-LacZ reporter activity in PC12 – cell-based, unstimulated, primary screen (AID 1145); settings: no forskolin, luminescence, 4.5 h, higher = more signal, called active from +8 up or from −8 down
[5] = forskolin-driven CRE-LacZ activity in PC12 – cell-based, CRE-LacZ reporter, forskolin-stimulated, primary screen (AID 1146); settings: luminescence, 4.5 h, higher = more signal, called active from +8 up or from −8 down;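 further: PC12 cells with 6xCRE LacZ reporter stimulated by forskolin 10 µM; beta-galactosidase reporter signal reflecting CREB driven transcription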
[6] = target: Streptavidin (Streptomyces avidinii) (UniProt P22629); test: compounds binding control protein streptavidin – biophysical, small-molecule microarray, 635/667 nm fluorescence, artefact control for SMM compound annotation, primary screen (AID 1147); settings: higher = more signal;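 further: signal reflects streptavidin binding to arrayed compounds as a control protein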
[7] = probe aInhba binding on compound microarray – biochemical, small-molecule microarray, 635/667 nm fluorescence, primary screen (AID 1148); settings: higher = more signal;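 further: score merges 667nm spot fluorescence with signal-to-noise for antibody binding to printed compounds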
Torsin-1A (Homo sapiens) [8] = target: Torsin-1A (Homo sapiens) (UniProt O14656); test: TOR1A wild-type binding on microarray – cell lysate, small-molecule microarray, lysate, 635/667 nm, primary screen (AID 1149); settings: COS7 hTOR1A-WT lysate, 635 nm fluorescence, higher = more signal
Torsin-1A (Homo sapiens) [9] = target: Torsin-1A (Homo sapiens) (UniProt O14656); test: torsin A mutant lysate binding on microarrays – cell lysate, small-molecule microarray, COS7 lysate, 635/667 nm fluorescence, primary screen (AID 1150); settings: COS7 hTOR1A mutant lysate, 635 nm fluorescence, higher = more signal;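 further: score pools 667 nm emission and signal to noise measuring lysate protein binding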
[10] = tested on: Sonic hedgehog protein (Shh); test: Sonic hedgehog microarray binding compounds – biochemical, small-molecule microarray, 635/667 nm fluorescence, primary screen (AID 1151); settings: 635 nm fluorescence, higher = more signal;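 further: Shh protein binding to compounds spotted on small-molecule microarray slides; score combines spot fluorescence intensity with signal-to-noise across triplicate slides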

Sequence of Torsin-1A (Homo sapiens) (O14656 whole entry, looked up): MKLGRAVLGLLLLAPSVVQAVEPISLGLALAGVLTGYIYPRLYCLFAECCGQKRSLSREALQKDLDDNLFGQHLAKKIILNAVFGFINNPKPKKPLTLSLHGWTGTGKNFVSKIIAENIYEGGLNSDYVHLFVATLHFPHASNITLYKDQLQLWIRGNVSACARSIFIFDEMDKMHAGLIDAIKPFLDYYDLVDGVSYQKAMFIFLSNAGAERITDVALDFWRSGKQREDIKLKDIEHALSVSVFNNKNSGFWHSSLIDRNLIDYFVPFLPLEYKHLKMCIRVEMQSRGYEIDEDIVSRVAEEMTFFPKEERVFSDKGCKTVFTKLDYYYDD
Sequence of Streptavidin (Streptomyces avidinii) (P22629 whole entry, looked up): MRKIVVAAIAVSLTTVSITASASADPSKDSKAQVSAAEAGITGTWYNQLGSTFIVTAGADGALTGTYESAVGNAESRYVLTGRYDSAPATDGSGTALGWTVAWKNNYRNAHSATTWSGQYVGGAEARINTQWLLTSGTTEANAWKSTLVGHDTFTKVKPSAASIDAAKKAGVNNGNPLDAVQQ

Compound	composite z-score [1]	z-score [2]	z-score [3]	z-score [4]	z-score [5]	composite z-score [6]	composite z-score [7]	composite z-score (Torsin-1A (Homo sapiens) [8])	composite z-score (Torsin-1A (Homo sapiens) [9])	composite z-score [10]
O=C1C2C=CC(C(O)C(c3ccccc3)c3ccccc3)N(Nc3ccccc3)C2C(=O)N1c1ccccc1 (stereo not given)	0.422	-0.374 (inactive)	-1.06 (inactive)	0.629 (inactive)	-0.222 (inactive)	0.828	0.271	0.616	0.984	0.734
O=c1cccc(-c2ccccc2C(F)(F)F)o1	0.297	-0.121 (inactive)	0.0176 (inactive)	-0.471 (inactive)	-0.12 (inactive)	-0.318	0.763	0.242	0.0563	-0.999
COCCOC(=O)N1C(=O)[C@@]2(c3cc(C#CC4(O)CCCCCC4)ccc31)[C@H](C(=O)NC[C@H](O)c1ccccc1)[C@H]1C(=O)O[C@H](c3ccccc3)[C@H](c3ccccc3)N1[C@@H]2c1ccc(O)cc1	0.233	-0.622 (inactive)	0.588 (inactive)	0.342 (inactive)	0.0418 (inactive)	0.315	0.12	0.415	0.174	1.07
CCCCC(=C=CC[C@@H](O)c1cccc(OCCO)c1)CCO	0.0999	-0.562 (inactive)	-0.564 (inactive)	3.5 (inactive)	-0.468 (inactive)	1.42	-0.188	-1.33	-0.828	0.364
